Rows were chosen to be rich in hits. Some 7.3% of all compounds tested hit in one or more screens of this group.
NPC1 promoter act – activates the NPC1 promoter; 2.4% of 320,000 active; Huh7 NPC1 promoter luciferase reporter, 24 h; AID 485313; Potency, µM (doses to about 9.22 µM), hits mostly activators; note: nearly all actives have a fitted effect of over 60% in size
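In 1536-well qHTS, Huh7 cells harboring an NPC1 promoter–luciferase construct received compound for 24 h; activation was quantified by luminescence following luciferase reagent addition.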
FLuc counter – counter-screen for miR-21 project: firefly luciferase inhibitors or activators. P08659. AID 588342. 6.9% of 360,000 active. Potency, µM (highest dose often 57.5 µM), most hits filed as inhibitors. purified FLuc, Km substrates, luminescence inhibition; note: nearly all actives have a fitted effect of over 55% in size
Target sequence (P08659 whole entry, looked up): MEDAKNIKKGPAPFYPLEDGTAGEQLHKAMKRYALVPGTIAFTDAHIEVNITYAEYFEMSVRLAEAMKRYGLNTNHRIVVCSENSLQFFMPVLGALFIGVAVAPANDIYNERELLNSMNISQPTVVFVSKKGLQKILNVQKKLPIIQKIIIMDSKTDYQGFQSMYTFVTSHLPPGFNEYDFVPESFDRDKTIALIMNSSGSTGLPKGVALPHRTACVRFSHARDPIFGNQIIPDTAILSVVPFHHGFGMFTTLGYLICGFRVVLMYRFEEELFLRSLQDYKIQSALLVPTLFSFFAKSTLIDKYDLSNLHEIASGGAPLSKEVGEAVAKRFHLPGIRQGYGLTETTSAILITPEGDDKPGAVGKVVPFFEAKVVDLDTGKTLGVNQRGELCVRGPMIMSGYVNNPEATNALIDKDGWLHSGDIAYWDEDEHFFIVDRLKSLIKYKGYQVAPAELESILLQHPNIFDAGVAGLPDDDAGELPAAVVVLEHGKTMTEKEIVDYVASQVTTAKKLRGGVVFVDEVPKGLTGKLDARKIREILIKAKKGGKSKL
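Biochemical qHTS of compounds, final roughly 60 µM downward over six points, against 10 nM purified firefly luciferase using Km concentrations of substrates (10 uM D-luciferin, 10 uM ATP) in Tris acetate pH 7.5 buffer; luminescence output.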
Rab9 promoter act – Rab9 promoter activation | Huh7 Rab9 promoter-luciferase reporter, luminescence, 24 h | Potency, µM (doses to about 9.22 µM), actives largely listed as activators | 2.8% of 320,000 active | AID 485297; note: nearly all actives have a fitted effect of over 60% in size
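Luminescence from Amplite-detected luciferase (10 minutes, ambient) reports Rab9 promoter activation. Before that, stable Rab9-luciferase Huh7 cells (1500/well, reduced-serum OP-MEM I plus 10% FBS) were exposed to compound for 24 hours at 37C.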
p53 reactivator – re-activators of mutant p53. H1299 p53-A138V BP100-luciferase reporter, luminescence, 24 h. Potency, µM (doses to about 92.2 µM), hits mostly activators. 0.063% of 320,000 active; note: nearly all actives have a fitted effect of over 45% in size
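H1299 (p53-null), stable ts p53-A138V + BP100-Luc; 1000 cells/well, Opti-MEM/10% FBS; cpd 4 pt, 1:5; 24 h, 37 deg C, 5% CO2; detection reagent 10 min RT; luminescence.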
ELG1 genotox – genotoxicity induction in ELG1-luciferase HEK293T cells; 1.3% of 330,000 active; Potency, µM (series often up to 46 µM), actives largely listed as activators; HEK293T ELG1-luciferase reporter, luminescence, 16 h; note: nearly all actives have a fitted effect of over 60% in size
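16 hr compound incubation (37 °C, 5% CO2) of HEK293T cells carrying luciferase-tagged ELG1; luciferase then measured by ONE-Glo luminescence after 30 min at RT.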
SMN2 splice enh – SMN2 splice variant enhancement; HEK293 SMN2-luciferase splicing reporter, luminescence, 30-36 h; Potency, µM (top dose mostly 46.1 µM), hits mostly activators; 2.8% of 210,000 active; note: nearly all actives have a fitted effect of over 55% in size
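qHTS luciferase splicing reporter: luminescence rises when SMN2 exon 7 is included in transfected HEK293 cells. Compound exposure lasted 30-36 h at 37C, with 4.5 mM final sodium butyrate as control, followed by a ONE-Glo read.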
Hits are given with their value; - = inactive; ? = inconclusive; . = not tested or not shown; [ ] = another dose, or the depositor's remark. Calls come from the whole dose curve; as a rule, active = well fitted curve in the direction sought with a large enough effect; inconclusive = small, poorly fitted or top-dose-only effect, or another doubt; inactive = no such curve, though single readings can be large; an effect the other way counts as inactive or inconclusive.

SMILES	NPC1 promoter act	FLuc counter	Rab9 promoter act	p53 reactivator	ELG1 genotox	SMN2 splice enh
COc1ccc(CNC(=O)Cc2c(C)c3c(cc(C)c4c(C)coc43)oc2=O)cc1	.	-	.	.	.	-
COc1ccc(N2CC(C(=O)NC3CCCCC3)CC2=O)cc1 (configuration not stated)	-	-	-	-	-	.
Cc1cccc(NC(=O)Cn2c(/C=C/c3ccccc3)nc3ccccc32)c1	-	3µM	-	?	23µM	.
Cc1ccc2nc(NC(=O)c3ccco3)sc2c1	?	0.269µM	0.794µM	-	0.206µM	1.12µM
O=S(=O)(O)c1cccc2c(N=Nc3ccc(O)c4ncccc34)cccc12	-	15µM	-	-	-	.
CC(C)(C)NC(=O)COC(=O)c1ccccc1OCC(=O)Nc1ccc(Br)cc1	?	1.1µM	?	-	-	.
COC(=O)C1=C(C)NC(=O)/C1=C\c1cc(C)n(-c2c(C)cccc2C)c1C	-	-	-	?	-	-
O=C(CSc1nc2c([nH]c3ccccc32)c(=O)n1-c1cccc(Cl)c1)c1ccccc1	.	-	.	.	.	.
CSc1ccc(CCNC(=O)c2ccc(-c3nc(COc4ccc(C)cc4)c(C)o3)cc2)cc1	.	-	.	.	.	.
CC(=O)Nc1cccc(-c2csc(Nc3ncccn3)n2)c1	3.16µM	2.13µM	1.58µM	-	?	3.55µM
O=C(CSc1nnc(-c2ccncc2)o1)N1CCCCCC1	-	-	-	-	-	-
Fc1ccccc1-c1nc(-c2ccc(Br)o2)no1	0.5µM	0.85µM	?	?	?	.
CSCCC(NC(=O)c1cccc([N+](=O)[O-])c1)C(=O)O (configuration not stated)	-	-	-	-	-	-[1.84 µM]
Cn1cncc1C#Cc1ccc2c(=O)c3ccccc3oc2c1	.	.	.	-	-	.
Cc1nc2c(-c3ccc(F)cc3)c(C)nn2c(N2CCOCC2)c1C	-	-	-	-	-	-
CCOC(=O)Cn1c(=O)oc2cc(S(=O)(=O)N3CCN(c4ccc(F)cc4)CC3)ccc21	.	-	.	.	.	-
COc1ccc(/C=N/NC(=O)c2cc(-c3ccccc3)nc3ccccc23)cc1O	-	5.4µM	-	-	-	.
C=CCn1cccc(C(=O)Nc2ccc(SC)cc2)c1=O	?	12µM	3.98µM	-	-	.
Cc1ccc(-n2c(C)c(C)c3c(NCCCO)ncnc32)cc1	2.8µM	19µM	2.5µM	-	?	.
Cn1c(N/N=C/c2c[nH]c3ccccc23)nc2ccccc21	?	1.5µM	?	-	-	-
Cc1ccc(C(c2c(O)cc(C)n(Cc3ccco3)c2=O)N2CCC(C)CC2)cc1 (configuration not stated)	.	-	.	.	.	.
CC(=O)c1cccc(NC(=O)CSc2nc3ccccc3nc2Cc2ccc(F)cc2)c1	.	-	.	.	.	.
Cn1cc(C(=O)NC2CCCCC2)c(=O)c2cc(S(=O)(=O)N3CCCC3)ccc21	-	-	-	-	-	11.2µM
CCCn1c2ccccc2c2cnn(CC(=O)N(CCCOC(C)C)Cc3ccco3)c(=O)c21	.	-	.	.	.	.
CCC(C)c1ccc(-c2cc(C(=O)OCC(=O)Nc3cc(C)on3)c3ccccc3n2)cc1 (configuration not stated)	?	2.7µM	1.6µM	-	1.8µM	22µM
SMILES	NPC1 promoter act	FLuc counter	Rab9 promoter act	p53 reactivator	ELG1 genotox	SMN2 splice enh
Cc1ccc(SSc2cc(C)ccc2N)c(N)c1	1.12µM	4.78µM	0.794µM	?	-	.
CCOc1ccc(NC(=O)Nc2cccnc2)cc1	?	7.6µM	3.5µM	-	?	.
CC1=C(C(=O)NCc2ccc(Cl)cc2)C2(CCCCCC2)OC1=O	.	-	.	.	.	.
Cc1ccc2c(CC(=O)N(Cc3ccc(N(C)C)cc3)Cc3ccco3)coc2c1C	.	-	.	.	.	-
CN1CCO[C@H](c2ccccc2)c2ccccc2C1	.	.	.	.	.	-
COCCNC(=O)/C(C#N)=C/c1ccc2c(c1)OCO2	-	?	-	-	-	.
CCOc1ccc2oc(C(=O)Nc3nccs3)c(C)c2c1	.	.	.	.	2.59µM	.
Nc1ccc(C(=O)N/N=C/c2cn(Cc3ccccc3)c3ccccc23)cc1	-	17µM	-	-	-	.
O=C(O)CCSc1nc2ccccc2s1	-	21µM	-	-	-	-
Brc1ccc2oc(-c3ccn[nH]3)cc2c1	2.24µM	3.01µM	2.51µM	?	?	.
FC(F)(F)c1cccc(-c2nc(-c3ccncc3)no2)c1	?	15.1µM	?	-	-	.
CC1(OC(=O)c2ccc(Cl)nc2)C(=O)C=c2cc(-c3ccsc3)ncc2=C1OC(=O)C1CCCC1 (configuration not stated)	.	.	.	.	.	-[9.22 µM]
N#Cc1cccnc1Nc1ccc(Cl)cc1	-	-	-	-	-	-
CN(C)CCNc1ccccn1	.	.	.	.	.	-[9.22 µM]
O=C(N/N=C/c1ccc(O)cc1)c1csc2ccccc12	-	15.1µM	-	-	-	-
CCOc1ccc(NC(=O)CSc2oc(-c3ccco3)nc2S(=O)(=O)c2ccc(Cl)cc2)cc1	.	-	.	.	.	-
S=C(NCc1ccccn1)Nc1ccc(Br)cc1Cl	-	?	3.16µM	-	?	11.2µM
NNC(=O)c1ccc(Cn2cc(Br)cn2)cc1	-	-	-	-	-	-
